# From PubChem BioAssay
# Calls of active or inactive are those of the source.
# Columns and labels:
# [1] = system: PRMT1 (protein arginine N-methyltransferase 1); experiment: small molecules binding arginine methyltransferase PRMT1 – biochemical, small-molecule microarray, 635 nm fluorescence, primary screen (AID 1088); settings: higher = more signal;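 further: binding of Prmt1 protein to compounds spotted on small-molecule microarray slides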
# [2] = growth effects on S. cerevisiae YJM789 – YJM789 clinical isolate, OD600, 24 h, basal, primary screen (AID 1089); settings: higher = more signal, called active from +8 up or from −8 down;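 further: growth of clinical yeast isolate S. cerevisiae YJM 789 seeded 1000 cells per well; test concentration not given here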
# [3] = S. pombe growth modifiers, basal conditions – strain 972, OD600, 24 h, no modulator, primary screen (AID 1090);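 further: basal condition with compound alone and no growth modifier present; test concentration not given here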; settings: S. pombe 972 growth, higher = more signal, called active from +8 up or from −8 down
# [4] = budding yeast growth modifiers under rapamycin – strain BY4716, OD600, 96 h, primary screen (AID 1091); further: test concentration not given here; settings: S. cerevisiae BY4716 + rapamycin, higher = more signal, called active from +8 up or from −8 down
# [5] = molecular target: Torsin-1A-interacting protein 2 (Homo sapiens) (UniProt Q8NFQ8); experiment: small molecules binding lysate-expressed LULL1 – cell lysate, human LULL1 lysate, 635/667 nm fluorescence, primary screen (AID 1092); settings: small-molecule microarray, hLULL1 lysate binding, 635 nm fluorescence; higher = more signal;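 further: probe is lysate of COS7 cells overexpressing human LULL1; score merges per-feature 667 nm fluorescence with signal-to-noise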
# [6] = optical density change of DRC41 E. coli – strain DRC41, OD650, 24 h, E. coli filamentation project, primary screen (AID 1093);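 further: MC1000 strain lacking acrAB efflux and sulA so SOS filamentation is blocked; test concentration not given here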; settings: E. coli DRC41 growth, higher = more signal, called active from +8 up or from −8 down
# [7] = probe aLefty2 binding to arrayed compounds – biochemical, biotinylated probe, 635/667 nm fluorescence, primary screen (AID 1094); settings: small-molecule microarray, higher = more signal;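 further: score merges spot fluorescence near 667 nm with spot signal-to-noise ratio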
# [8] = system: Noggin (protein binding on small-molecule microarray); experiment: small molecules binding Noggin protein – biochemical, 635/667 nm fluorescence, primary screen (AID 1095); settings: 635 nm fluorescence, higher = more signal;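 further: score merges 667 nm feature fluorescence with signal to noise over triplicate slides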
# [9] = molecular target: Neurogenic locus notch homolog protein 3 (Homo sapiens) (UniProt Q9UM47); experiment: small molecules binding NOTCH3 protein – biochemical, 635/667 nm fluorescence, primary screen (AID 1096); settings: small-molecule microarray, 635 nm fluorescence, higher = more signal
# [10] = probe aEGFR binding to arrayed compounds – biochemical, biotinylated probe, 635/667 nm fluorescence, primary screen (AID 1097); settings: small-molecule microarray, higher = more signal;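 further: probe is a biotinylated anti-EGFR antibody binding compounds printed on slides; score combines fluorescence near 667 nm and signal to noise of each spot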
# [11] = system: Plasmodium falciparum Sir2 (PF13_0152, Sir2A); experiment: Plasmodium falciparum Sir2A binding compounds – biochemical, small-molecule microarray, 635 nm fluorescence, primary screen (AID 1098); settings: fluorescence 635 nm, higher = more signal;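 further: score merges spot fluorescence intensity with its signal-to-noise ratio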
# [12] = probe aDKK1 binding to arrayed compounds – biochemical, biotinylated probe, 635/667 nm fluorescence, primary screen (AID 1099); settings: small-molecule microarray, higher = more signal;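 further: score merges 667nm spot fluorescence with signal to noise across triplicate slides; reference of the scale not given here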
# [13] = probe aCHRDL2 binding to arrayed compounds – biochemical, biotinylated probe, 635/667 nm fluorescence, primary screen (AID 1100); settings: small-molecule microarray, higher = more signal
# [14] = change in splice reporter luminescence, either direction, cell-based, HEK293, spliceosome inhibition project, primary screen (AID 1101); settings: HEK293 splicing luciferase reporter, 24 h, higher = more signal, called active from +8 up or from −8 down;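 further: HEK293 cells carrying a splicing-competent luciferase reporter gene; test concentration not given here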
# [15] = molecular target: Fibroblast growth factor 10 (Homo sapiens) (UniProt O15520); experiment: compounds binding fibroblast growth factor 10 – biochemical, small-molecule microarray, 635 nm fluorescence, primary screen (AID 1102); settings: FGF10 binding, fluorescence 635 nm, higher = more signal
# [16] = system: glycogen synthase kinase-3 (GSK3A per assay name; protocol says GSK3B); experiment: compounds binding glycogen synthase kinase-3 – biochemical, small-molecule microarray, 635 nm fluorescence, GSK3A, primary screen (AID 1103); settings: fluorescence 635 nm, higher = more signal; further: the record names both GSK3A and GSK3B
# [17] = molecular target: Epidermal growth factor receptor (Homo sapiens) (UniProt P00533); experiment: compounds binding epidermal growth factor receptor – biochemical, small-molecule microarray, 635 nm fluorescence, primary screen (AID 1104); settings: EGFR binding, higher = more signal;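 further: score merges 667 nm emission intensity with spot signal to noise over triplicate slides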
# [18] = molecular target: Follistatin-related protein 3 (Homo sapiens) (UniProt O95633); experiment: compounds binding follistatin-related protein 3 – biochemical, small-molecule microarray, 635 nm fluorescence, primary screen (AID 1105); settings: FSTL3 binding, higher = more signal;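 further: score merges emission near 667 nm and signal to noise per printed spot across three slides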
# [19] = molecular target: Dickkopf-related protein 1 (Homo sapiens) (UniProt O94907); experiment: small molecules binding DKK1 protein – biochemical, small-molecule microarray, 635 nm fluorescence scan, primary screen (AID 1106); settings: higher = more signal;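 further: score merges emission near 667 nm with signal to noise over three replicate slides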
# [20] = system: Inhibin beta A chain (activin A); experiment: small molecules binding activin A – biochemical, small-molecule microarray, 635 nm fluorescence scan, primary screen (AID 1107); settings: INHBA, higher = more signal;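 further: mouse activin A protein probed at 4.33 µg/mL on printed slides; score merges bound-protein fluorescence near 667 nm with spot signal-to-noise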
# Torsin-1A-interacting protein 2 (Homo sapiens), sequence (Q8NFQ8 whole entry, looked up): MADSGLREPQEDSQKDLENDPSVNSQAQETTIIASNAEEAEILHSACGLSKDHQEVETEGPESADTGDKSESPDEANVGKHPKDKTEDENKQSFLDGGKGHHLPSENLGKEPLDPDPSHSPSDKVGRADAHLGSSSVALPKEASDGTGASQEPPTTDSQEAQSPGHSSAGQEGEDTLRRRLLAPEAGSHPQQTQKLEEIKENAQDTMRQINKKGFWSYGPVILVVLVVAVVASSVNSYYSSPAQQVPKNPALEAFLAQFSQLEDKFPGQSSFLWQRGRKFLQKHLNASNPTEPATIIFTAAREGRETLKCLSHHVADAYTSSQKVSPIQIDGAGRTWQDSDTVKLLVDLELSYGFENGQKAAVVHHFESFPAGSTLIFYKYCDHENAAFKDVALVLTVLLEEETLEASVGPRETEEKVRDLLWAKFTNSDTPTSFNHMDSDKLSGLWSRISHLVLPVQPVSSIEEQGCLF
# Dickkopf-related protein 1 (Homo sapiens), sequence (O94907 whole entry, looked up): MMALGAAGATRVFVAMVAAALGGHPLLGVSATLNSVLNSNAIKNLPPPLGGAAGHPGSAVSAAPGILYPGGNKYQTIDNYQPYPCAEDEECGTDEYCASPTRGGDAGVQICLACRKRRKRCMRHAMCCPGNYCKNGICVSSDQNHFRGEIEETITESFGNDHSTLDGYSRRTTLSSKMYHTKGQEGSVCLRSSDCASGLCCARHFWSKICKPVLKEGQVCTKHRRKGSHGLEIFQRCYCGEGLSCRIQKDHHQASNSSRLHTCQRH
# Epidermal growth factor receptor (Homo sapiens), sequence (P00533 whole entry, looked up): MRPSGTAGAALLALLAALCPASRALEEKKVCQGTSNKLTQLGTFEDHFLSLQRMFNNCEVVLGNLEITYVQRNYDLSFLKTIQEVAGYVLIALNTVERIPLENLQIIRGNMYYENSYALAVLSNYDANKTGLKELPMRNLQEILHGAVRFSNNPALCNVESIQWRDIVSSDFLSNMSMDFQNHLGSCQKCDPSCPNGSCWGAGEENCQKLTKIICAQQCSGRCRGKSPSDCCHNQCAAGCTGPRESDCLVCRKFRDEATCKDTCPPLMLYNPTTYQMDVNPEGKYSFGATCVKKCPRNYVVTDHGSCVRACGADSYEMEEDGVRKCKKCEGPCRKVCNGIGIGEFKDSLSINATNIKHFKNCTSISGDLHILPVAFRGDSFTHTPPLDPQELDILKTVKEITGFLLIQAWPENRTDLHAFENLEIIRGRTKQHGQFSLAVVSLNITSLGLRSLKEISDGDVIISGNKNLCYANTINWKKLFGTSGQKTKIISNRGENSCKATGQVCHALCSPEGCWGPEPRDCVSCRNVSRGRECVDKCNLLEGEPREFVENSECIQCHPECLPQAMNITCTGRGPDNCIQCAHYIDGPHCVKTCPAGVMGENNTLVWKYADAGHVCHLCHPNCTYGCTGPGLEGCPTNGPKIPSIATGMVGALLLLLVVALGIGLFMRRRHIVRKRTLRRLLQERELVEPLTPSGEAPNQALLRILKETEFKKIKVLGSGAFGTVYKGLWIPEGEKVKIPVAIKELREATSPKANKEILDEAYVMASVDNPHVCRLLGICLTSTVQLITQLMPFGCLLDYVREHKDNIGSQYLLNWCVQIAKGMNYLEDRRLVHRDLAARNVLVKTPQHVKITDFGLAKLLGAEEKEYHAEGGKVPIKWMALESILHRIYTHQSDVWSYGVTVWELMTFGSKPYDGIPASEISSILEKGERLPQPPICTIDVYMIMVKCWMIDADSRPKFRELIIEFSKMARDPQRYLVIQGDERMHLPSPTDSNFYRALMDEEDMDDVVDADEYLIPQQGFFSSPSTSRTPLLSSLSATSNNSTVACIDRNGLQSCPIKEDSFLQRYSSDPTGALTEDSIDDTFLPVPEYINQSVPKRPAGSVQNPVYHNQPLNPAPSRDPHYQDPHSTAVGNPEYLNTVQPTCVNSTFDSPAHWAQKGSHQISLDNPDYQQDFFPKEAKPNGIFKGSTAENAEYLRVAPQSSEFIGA
# Neurogenic locus notch homolog protein 3 (Homo sapiens), sequence (Q9UM47 whole entry, looked up): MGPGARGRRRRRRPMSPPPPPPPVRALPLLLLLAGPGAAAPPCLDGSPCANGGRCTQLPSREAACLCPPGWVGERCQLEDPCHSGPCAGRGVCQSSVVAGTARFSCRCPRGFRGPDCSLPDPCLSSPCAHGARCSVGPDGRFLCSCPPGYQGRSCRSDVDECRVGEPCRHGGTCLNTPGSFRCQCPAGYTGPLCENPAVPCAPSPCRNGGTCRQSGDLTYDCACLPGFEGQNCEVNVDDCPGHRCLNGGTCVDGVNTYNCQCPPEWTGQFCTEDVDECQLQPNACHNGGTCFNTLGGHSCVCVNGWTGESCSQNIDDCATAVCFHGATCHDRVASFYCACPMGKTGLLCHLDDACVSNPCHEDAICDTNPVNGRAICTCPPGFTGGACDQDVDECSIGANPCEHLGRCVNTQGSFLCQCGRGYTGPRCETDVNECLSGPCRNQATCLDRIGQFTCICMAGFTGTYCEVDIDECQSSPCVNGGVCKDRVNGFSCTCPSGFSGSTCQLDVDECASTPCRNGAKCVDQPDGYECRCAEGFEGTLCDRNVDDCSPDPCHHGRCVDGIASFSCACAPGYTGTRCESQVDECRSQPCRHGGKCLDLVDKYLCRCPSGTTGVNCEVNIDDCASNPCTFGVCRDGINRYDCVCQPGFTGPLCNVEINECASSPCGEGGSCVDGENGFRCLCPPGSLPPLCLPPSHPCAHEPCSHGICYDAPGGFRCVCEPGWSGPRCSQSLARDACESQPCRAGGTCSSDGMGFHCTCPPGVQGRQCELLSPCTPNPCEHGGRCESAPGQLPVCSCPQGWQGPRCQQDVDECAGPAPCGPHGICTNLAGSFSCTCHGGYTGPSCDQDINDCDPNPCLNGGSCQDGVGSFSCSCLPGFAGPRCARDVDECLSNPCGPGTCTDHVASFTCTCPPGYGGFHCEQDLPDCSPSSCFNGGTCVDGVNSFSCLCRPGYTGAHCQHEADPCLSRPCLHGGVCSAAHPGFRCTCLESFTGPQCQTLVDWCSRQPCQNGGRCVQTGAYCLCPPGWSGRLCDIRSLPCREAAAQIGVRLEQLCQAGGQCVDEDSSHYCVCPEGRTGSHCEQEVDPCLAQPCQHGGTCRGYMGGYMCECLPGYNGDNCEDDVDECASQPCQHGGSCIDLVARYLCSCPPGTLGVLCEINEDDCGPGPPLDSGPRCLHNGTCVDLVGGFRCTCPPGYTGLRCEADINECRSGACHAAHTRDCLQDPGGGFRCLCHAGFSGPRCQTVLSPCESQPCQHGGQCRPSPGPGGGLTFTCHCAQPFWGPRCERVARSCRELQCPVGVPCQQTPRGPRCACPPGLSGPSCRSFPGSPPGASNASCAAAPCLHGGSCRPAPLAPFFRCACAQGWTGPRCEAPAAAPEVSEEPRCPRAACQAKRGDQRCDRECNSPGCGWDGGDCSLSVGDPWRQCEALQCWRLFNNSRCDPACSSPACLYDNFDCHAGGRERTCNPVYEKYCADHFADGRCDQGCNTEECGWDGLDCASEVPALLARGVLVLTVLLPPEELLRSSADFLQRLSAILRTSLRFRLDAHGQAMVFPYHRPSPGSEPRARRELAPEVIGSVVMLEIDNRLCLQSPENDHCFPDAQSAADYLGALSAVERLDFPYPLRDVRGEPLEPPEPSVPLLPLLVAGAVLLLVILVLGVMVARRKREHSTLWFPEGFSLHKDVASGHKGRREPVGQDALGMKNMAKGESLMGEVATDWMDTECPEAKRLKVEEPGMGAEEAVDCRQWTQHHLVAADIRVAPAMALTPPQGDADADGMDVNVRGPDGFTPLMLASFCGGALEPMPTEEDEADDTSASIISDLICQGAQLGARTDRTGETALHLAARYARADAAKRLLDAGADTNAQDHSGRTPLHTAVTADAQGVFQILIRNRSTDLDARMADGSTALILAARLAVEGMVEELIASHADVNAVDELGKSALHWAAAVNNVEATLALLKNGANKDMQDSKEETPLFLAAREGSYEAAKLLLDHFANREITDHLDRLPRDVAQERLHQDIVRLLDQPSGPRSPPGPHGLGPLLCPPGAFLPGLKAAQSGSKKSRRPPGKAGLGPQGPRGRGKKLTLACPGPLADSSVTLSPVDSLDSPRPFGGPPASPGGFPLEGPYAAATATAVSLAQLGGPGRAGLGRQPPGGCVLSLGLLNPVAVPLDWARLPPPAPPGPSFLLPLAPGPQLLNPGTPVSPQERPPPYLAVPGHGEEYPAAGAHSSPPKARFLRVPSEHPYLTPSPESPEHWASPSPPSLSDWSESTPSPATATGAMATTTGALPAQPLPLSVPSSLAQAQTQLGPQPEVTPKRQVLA
# Fibroblast growth factor 10 (Homo sapiens), sequence (O15520 whole entry, looked up): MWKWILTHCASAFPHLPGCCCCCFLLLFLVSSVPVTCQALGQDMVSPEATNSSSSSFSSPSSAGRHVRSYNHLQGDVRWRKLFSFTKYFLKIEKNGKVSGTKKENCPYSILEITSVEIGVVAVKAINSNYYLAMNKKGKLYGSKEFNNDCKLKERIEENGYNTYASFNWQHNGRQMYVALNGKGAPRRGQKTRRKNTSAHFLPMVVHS
# Follistatin-related protein 3 (Homo sapiens), sequence (O95633 whole entry, looked up): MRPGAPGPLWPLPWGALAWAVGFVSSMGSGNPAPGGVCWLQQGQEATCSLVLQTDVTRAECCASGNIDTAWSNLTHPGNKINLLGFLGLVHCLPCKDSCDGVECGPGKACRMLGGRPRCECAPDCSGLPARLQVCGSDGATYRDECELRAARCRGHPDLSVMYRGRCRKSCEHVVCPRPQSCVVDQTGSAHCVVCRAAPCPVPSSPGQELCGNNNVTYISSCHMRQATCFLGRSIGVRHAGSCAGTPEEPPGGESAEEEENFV
structure (smiles),measurement,setting,value
C=C(CCCC)/C(=C/C[C@H](OC(=O)c1ccncc1)c1ccccc1OCCO)c1cc(C(=O)OC)ccc1OC,composite z-score,[1],1.34
same,z-score,[2],0.47 (inactive)
same,z-score,[3],0.333 (inactive)
same,z-score,[4],1.42 (inactive)
same,composite z-score,[5],2.31
same,z-score,[6],0.588 (inactive)
same,composite z-score,[7],-0.0942
same,composite z-score,[8],0.502
same,composite z-score,[9],0.647
same,composite z-score,[10],-0.15
same,composite z-score,[11],0.209
same,composite z-score,[12],-0.126
same,composite z-score,[13],0.023
same,z-score,[14],-0.63 (inactive)
same,composite z-score,[15],0.864
same,composite z-score,[16],0.325
same,composite z-score,[17],0.0323
same,composite z-score,[18],0.636
same,composite z-score,[19],0.273
same,composite z-score,[20],1.17
C=CCOC(=O)[C@H]1[C@@H]2C(=O)O[C@@H](c3ccccc3)[C@@H](c3ccccc3)N2[C@@H](c2ccc(OCCOC(=O)[C@H]3C[C@H]4C(=O)N[C@@H](CC(C)C)C(=O)N4[C@H]3c3ccc(O)cc3)cc2)[C@]12C(=O)Nc1ccccc12,composite z-score,[1],1.53
same,z-score,[2],2.24 (inactive)
same,z-score,[3],1.47 (inactive)
same,z-score,[4],3.92 (inactive)
same,composite z-score,[5],2.42
same,z-score,[6],0.0375 (inactive)
same,composite z-score,[7],-0.084
same,composite z-score,[8],0.993
same,composite z-score,[9],1.08
same,composite z-score,[10],0.11
same,composite z-score,[11],1.58
same,composite z-score,[12],0.0955
same,composite z-score,[13],0.202
same,z-score,[14],0.119 (inactive)
same,composite z-score,[15],1.47
same,composite z-score,[16],1.34
same,composite z-score,[17],1.41
same,composite z-score,[18],1.4
same,composite z-score,[19],1.54
same,composite z-score,[20],0.509
COCC(=C=CC[C@H](O)c1ccccc1OCCO)C[C@H](O)COCc1ccccc1,composite z-score,[1],1.55
same,z-score,[2],-0.16 (inactive)
same,z-score,[3],-1.15 (inactive)
same,z-score,[4],-0.619 (inactive)
same,composite z-score,[5],2.71
same,z-score,[6],-0.111 (inactive)
same,composite z-score,[7],-0.0113
same,composite z-score,[8],0.513
same,composite z-score,[9],0.271
same,composite z-score,[10],0.312
same,composite z-score,[11],1.54
same,composite z-score,[12],0.132
same,composite z-score,[13],-0.316
same,z-score,[14],-0.111 (inactive)
same,composite z-score,[15],1.49
same,composite z-score,[16],0.342
same,composite z-score,[17],0.335
same,composite z-score,[18],0.3
same,composite z-score,[19],-0.06
same,composite z-score,[20],0.627
O=C1O[C@@H](c2ccccc2)[C@@H](c2ccccc2)N2[C@@H](c3ccc(OCCO)cc3)[C@]3(C(=O)Nc4ccc(C#CCCO)cc43)[C@@H](C(=O)O)[C@H]12,composite z-score,[1],1.53
same,z-score,[2],0.659 (inactive)
same,z-score,[3],0.799 (inactive)
same,z-score,[4],-0.261 (inactive)
same,composite z-score,[5],2.68
same,z-score,[6],0.543 (inactive)
same,composite z-score,[7],1.03
same,composite z-score,[8],1.31
same,composite z-score,[9],1.04
same,composite z-score,[10],0.853
same,composite z-score,[11],1.81
same,composite z-score,[12],0.416
same,composite z-score,[13],1.17
same,z-score,[14],0.362 (inactive)
same,composite z-score,[15],1.41
same,composite z-score,[16],0.746
same,composite z-score,[17],0.702
same,composite z-score,[18],0.988
same,composite z-score,[19],0.151
same,composite z-score,[20],1.34
CN(C)CCCCNC(=O)[C@H]1C[C@H]2C(=O)NCC(=O)N2[C@H]1c1ccc(O)cc1,composite z-score,[1],0.784
same,z-score,[2],0.873 (inactive)
same,z-score,[3],0.981 (inactive)
same,z-score,[4],0.144 (inactive)
same,composite z-score,[5],1.21
same,z-score,[6],0.187 (inactive)
same,composite z-score,[7],-0.189
same,composite z-score,[8],0.15
same,composite z-score,[9],0.408
same,composite z-score,[10],-0.139
same,composite z-score,[11],0.978
same,composite z-score,[12],-0.114
same,composite z-score,[13],0.0669
same,z-score,[14],-0.127 (inactive)
same,composite z-score,[15],-0.14
same,composite z-score,[16],-0.286
same,composite z-score,[17],-0.603
same,composite z-score,[18],-0.107
same,composite z-score,[19],0.0896
same,composite z-score,[20],-0.0569
CC[C@@H]1C=C(C(=O)O)[C@H](c2ccc(OC)cc2)N1S(=O)(=O)c1ccc(C)cc1,composite z-score,[1],-0.222
same,z-score,[2],-0.639 (inactive)
same,z-score,[3],0.211 (inactive)
same,z-score,[4],-0.113 (inactive)
same,composite z-score,[5],2.15
same,z-score,[6],-1.04 (inactive)
same,composite z-score,[7],-0.0491
same,composite z-score,[8],-0.199
same,composite z-score,[9],0.624
same,composite z-score,[10],-0.0828
same,composite z-score,[11],1.05
same,composite z-score,[12],-0.0814
same,composite z-score,[13],0.118
same,z-score,[14],0.603 (inactive)
same,composite z-score,[15],-0.0657
same,composite z-score,[16],-1.06
same,composite z-score,[17],-0.675
same,composite z-score,[18],0.0479
same,composite z-score,[19],-0.188
same,composite z-score,[20],0.615
CCCC=C(CCC)[C@@H](NC(=O)OCC(C)C)c1ccc(C(=O)OC)cc1,composite z-score,[1],0.586
same,z-score,[2],-0.245 (inactive)
same,z-score,[3],0.354 (inactive)
same,z-score,[4],-0.894 (inactive)
same,composite z-score,[5],0.893
same,z-score,[6],0.0664 (inactive)
same,composite z-score,[7],0.0506
same,composite z-score,[8],0.421
same,composite z-score,[9],0.621
same,composite z-score,[10],-0.123
same,composite z-score,[11],0.458
same,composite z-score,[12],-0.315
same,composite z-score,[13],-0.411
same,z-score,[14],-2.36 (inactive)
same,composite z-score,[15],0.674
same,composite z-score,[16],0.788
same,composite z-score,[17],0.471
same,composite z-score,[18],0.414
same,composite z-score,[19],0.85
same,composite z-score,[20],-0.155
COC(=O)[C@@]1(Cc2ccc(OC)cc2)[C@H]2c3cc(C(=O)N4CCCC4)n(Cc4ccc(C(F)(F)F)nc4)c3C[C@H]2CN1C(=O)c1ccccc1,composite z-score,[1],0.0861
same,z-score,[2],-0.361 (inactive)
same,z-score,[3],-0.138 (inactive)
same,z-score,[4],-0.707 (inactive)
same,composite z-score,[5],1.05
same,z-score,[6],-1.1 (inactive)
same,composite z-score,[7],0.248
same,composite z-score,[8],0.113
same,composite z-score,[9],0.269
same,composite z-score,[10],0.131
same,composite z-score,[11],1.27
same,composite z-score,[12],0.0202
same,composite z-score,[13],0.872
same,z-score,[14],-4.53 (inactive)
same,composite z-score,[15],0.69
same,composite z-score,[16],-0.478
same,composite z-score,[17],0.282
same,composite z-score,[18],0.11
same,composite z-score,[19],-0.301
same,composite z-score,[20],0.918
C=CCOC(=O)[C@H]1[C@@H]2C(=O)O[C@@H](c3ccccc3)[C@@H](c3ccccc3)N2[C@@H](c2ccc(OCCOC(=O)[C@@H]3C[C@@H]4C(=O)N[C@@H](CCCC[N+](C)(C)C)C(=O)N4[C@@H]3c3ccc(O)cc3)cc2)[C@]12C(=O)Nc1ccc(I)cc12,composite z-score,[1],1.53
same,z-score,[2],2.31 (inactive)
same,z-score,[3],-1.21 (inactive)
same,z-score,[4],1.34 (inactive)
same,composite z-score,[5],2.44
same,z-score,[6],-1.94 (inactive)
same,composite z-score,[7],-0.09
same,composite z-score,[8],1.31
same,composite z-score,[9],1.14
same,composite z-score,[10],0.06
same,composite z-score,[11],1.1
same,composite z-score,[12],0.031
same,composite z-score,[13],-0.211
same,z-score,[14],-0.21 (inactive)
same,composite z-score,[15],1.2
same,composite z-score,[16],1.24
same,composite z-score,[17],0.934
same,composite z-score,[18],1.21
same,composite z-score,[19],1.07
same,composite z-score,[20],0.723
